# The list is not random: actives were taken first. Their share in the collection is about 11%.
# CBFb-RUNX1 inh = qHTS Assay for Compounds Blocking the Interaction Between CBF-beta and RUNX1 for the Treatment of Acute Myeloid Leukemia. Runt-related transcription factor 1 (Homo sapiens) + Core-binding factor subunit beta …. 230,000 tested, under 10 active. AlphaScreen CBFb-His/RUNX1-biotin binding, biochemical. Potency, µM (doses to about 59.8 µM), inactives show at the top dose activity, negative = inhibition, usual class: inhibitors; note: % of control where 0% means no effect
#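 Interaction loss through any mechanism counts as activity. Pre-formed complex of His-CBF-beta and biotin-RUNX1 (30 nM apiece) is incubated with compound 15 min, then with 50 ng nickel and 50 ng streptavidin beads for 90 min before AlphaScreen detection.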
# HTT ATP protect = qHTS Multiplex Assay to Identify Dual Action Probes in a Cell Model of Huntington: Cytoprotection (ATP); PC12 HTT-Q103 induced, cytoprotection, ATP luminescence, 40 h; Potency, µM (doses to about 56.4 µM), for inactives: cytoprotection (ATP increase), usual class: activators; 230,000 tested, 0.14% active; AID 1471, 2008; note: potency is the fitted concentration of half-maximal effect; % of control where 0% means no effect; nearly all actives have a fitted effect of over 45% in size
#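 PC12 cells with ecdysone-inducible HTT exon 1 Q103-GFP, induced with 100 nM tebufenozide and co-treated with library compounds in a dose series (1536-well, 1500 cells/well). Cytoprotection read as ATP content by ATPlite luminescence.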
# HTT aggregate = qHTS Multiplex Assay to Identify Dual Action Probes in a Cell Model of Huntington: Aggregate Formation (GFP); PC12 HttQ103-GFP aggregates, Acumen cytometry, 40 h; Potency, µM (series often up to 46.1 µM), inactives show top-dose activity change, negative = inhibition, hits mostly inhibitors; 220,000 tested, 1.1% active; AID 1688, 2009; note: potency is the fitted concentration of half-maximal effect; % is set by controls: 0 for no effect and ±100 for the full control effect; nearly all actives have a fitted effect of over 60% in size
#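 Huntingtin Q103 exon 1–GFP aggregates in induced PC12 cells (100 nM tebufenozide) were quantified by cytometry from lysates, with compounds dosed in titration.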
# PNC assembly inh = High Content Assay for Compounds that inhibit the Assembly of the Perinucleolar Compartment; PC3M PTB-GFP, PNC prevalence imaging, 16 h; hits give low values; activity change (PNC), negative = inhibition, % at 10 µM; 140,000 tested, 3.1% active; AID 2417, 2010;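 active = readout at or below -70, meaning at least 70% loss of cells showing the perinucleolar compartment, a nuclear body marking cancer cells; inconclusive = readout between -30 and a set limit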;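 note: plate controls were DMSO wells for no effect and camptothecin positive control wells for full effect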
#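 PC3M cells stably expressing PTB-GFP, 750–1000 cells/well, treated 16 h at 37 °C with compound (23 nl of library stock), in duplicate. After paraformaldehyde fixation and Hoechst stain, imaged at 20x; PNC prevalence scored by image analysis.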
# HPGD block = qHTS Assay for Inhibitors of HPGD (15-Hydroxyprostaglandin Dehydrogenase) | 15-hydroxyprostaglandin dehydrogenase [NAD(+)] (Homo sapiens), P15428 | purified HPGD, NADH fluorescence kinetic, PGE2 substrate | Potency, µM, for inactives: top-dose activity change, negative = inhibition, usual class: inhibitors | 150,000 tested, 4.3% active | AID 894, 2007; active = well fitted inhibition curve with a large enough effect, not every such curve was filed as active; inconclusive = small, poorly fitted or top-dose-only effect, or another doubt; inactive = no such curve, though single readings can be large or run the other way; note: potency is the fitted concentration of half-maximal effect; % is set by controls: 0 for no effect and ±100 for the full control effect
#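 NADH formation kinetics: reaction with 30 uM PGE2 and 1 mM NAD+ (final), 20 nM enzyme, Tris-HCl pH 8 with Tween 20, after 15 min compound preincubation at room temperature. Fluorescence change, last versus first of five reads.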
# ALDH1A1 block = qHTS Assay for Inhibitors of Aldehyde Dehydrogenase 1 (ALDH1A1); Purified ALDH1A1, NADH fluorescence, propionaldehyde substrate; Potency, µM (titrated, usually from 75.3 µM), for the others: at the top dose activity, negative = inhibition, hits mostly inhibitors; 220,000 tested, 7.3% active; AID 1030, 2008; active = well fitted inhibition curve with a large enough effect, not every such curve was filed as active; inconclusive = small, poorly fitted or top-dose-only effect, or another doubt; inactive = no such curve, though single readings can be large or run the other way;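 note: potency is the fitted concentration of half-maximal effect; plate controls were no enzyme wells and a reference inhibitor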
# Target sequence (P00352 whole entry, looked up): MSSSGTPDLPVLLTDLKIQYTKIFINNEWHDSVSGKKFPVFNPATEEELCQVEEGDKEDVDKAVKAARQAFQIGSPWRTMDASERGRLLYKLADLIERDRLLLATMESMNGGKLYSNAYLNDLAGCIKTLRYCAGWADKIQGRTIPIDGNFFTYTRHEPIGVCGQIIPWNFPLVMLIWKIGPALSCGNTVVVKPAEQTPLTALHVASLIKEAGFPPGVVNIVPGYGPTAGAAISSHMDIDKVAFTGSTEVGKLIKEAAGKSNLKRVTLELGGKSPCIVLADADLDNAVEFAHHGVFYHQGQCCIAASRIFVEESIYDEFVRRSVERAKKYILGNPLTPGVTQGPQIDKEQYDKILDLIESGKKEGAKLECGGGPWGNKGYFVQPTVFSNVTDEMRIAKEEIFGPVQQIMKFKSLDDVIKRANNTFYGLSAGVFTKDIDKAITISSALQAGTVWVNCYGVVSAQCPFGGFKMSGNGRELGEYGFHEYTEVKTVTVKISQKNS
# * marks the source's active call; other numbers are inactive results; ? = inconclusive; . = no result given; [ ] = another dose, or the depositor's remark. Unless noted, calls come from the whole dose curve; as a rule, active = well fitted curve in the direction sought with a large enough effect; inconclusive = small, poorly fitted or top-dose-only effect, or another doubt; inactive = no such curve, though single readings can be large; an effect the other way counts as inactive or inconclusive.
SMILES,CBFb-RUNX1 inh,HTT ATP protect,HTT aggregate,PNC assembly inh,HPGD block,ALDH1A1 block
CCC(=O)c1c(O)cc(O)cc1O,8%,?,5%,.,-18%,-13%
CNC(=O)NC(=O)CSc1nnc(-c2ccco2)n1Cc1ccccc1,-1%,-2%,-2%,45,-3%,1%
COc1ccnc(CS(=O)c2nc3ccc(OC(F)F)cc3[nH]2)c1OC (configuration not stated),-7%,-51%,5%,.,?,?
COc1ccc(S(=O)(=O)N(C)CC(=O)N2CCN(Cc3ccccc3)CC2)cc1C,-3%,14%,-17%,?,-15%,16µM*
O=C(CCCCCn1c(=S)[nH]c2ccccc2c1=O)N1CCOCC1,-5%,-2%,-7%,11,14µM*,4%
CCc1ccc2[nH]c(=O)c(CN(Cc3nnnn3C3CCCC3)C3CCCCC3)cc2c1,-6%,-38%,17%[9.22 µM],-1,-19%,14µM*
O=C(CSc1nnc(-c2ccco2)n1Cc1ccccc1)NC(=O)NCc1ccccc1,-5%,-47%,-3%,-92*,-10%,-13%
Cc1cccc(C)c1NC(=S)NCCc1ccccn1,-1%,.,-29%,-105*,-9%,-4%
CCOC(=O)CN1C(=O)C2(OCCCO2)c2ccccc21,8%,-13%,-13%,7,-11%,8.9µM*
COc1cc(-c2nc3cnccn3c2Nc2ccc(C)cc2)ccc1O,4%,-30%,16%,-24,?,?
O=C(NC1CCN(Cc2ccccc2)CC1)c1ccc(-n2c(=O)c(=O)[nH]c3ccccc32)cc1,.,.,.,.,0%,4%
Cc1nc([N+](=O)[O-])c(Br)n1CC(=O)c1ccc(Cl)cc1,-3%,-148%,?,-14,-9%,-7%
CCCCC/C=C\C/C=C\C/C=C\CCCCCCC(=O)O[C@H](COCCCCCCCCCCCCCCCC)COP(=O)([O-])OCC[N+](C)(C)C,-1%,3%,.,.,-3%,-7%
N=C(N)c1ccc(N2CCN(C3CCN(CC(=O)O)CC3)CC2)cc1,7%,9%,.,.,-6%,-3%
Cc1ccc(-c2c3c(nc4sc(C(N)=O)c(N)c24)CCC3)cc1,8%,-2%,10µM*,70,-22%,?
CC(=C/c1ccccc1)/C=N/n1c(-c2ccncc2)n[nH]c1=S,1%,-44%,2µM*,.,.,?
CSc1ccc2c(c1)N(CCC1CCCCN1C)c1ccccc1S2 (configuration not stated),?,?,?,-115*,-3%,1%
Cc1nc(SCC(=O)O)c(C#N)c2c1CCCC2,?,-13%[10 µM],-5%[9.22 µM],.,.,.
N#CCCN(Cc1cccnc1)S(=O)(=O)c1ccc(S(=O)(=O)N2CCCCCC2)cc1,5%,-1%[10 µM],6%[9.22 µM],40,-4%,?
CCc1cccc2c3c([nH]c12)[C@](CC)(CC(=O)O)OCC3,.,24%[1.9 µM],.,.,.,.
CCn1cc(Br)c(C(=O)Nc2ccc(Cl)cc2Cl)n1,22%,-5%,14%[9.22 µM],-113*,-6%,2%
O=C(Nc1ccccc1)c1ccc(Br)o1,-5%[89.1 µM],.,-5%,32,-26%,-6%[120 µM]
N#Cc1c(NC(=S)NC(=O)c2ccccc2)sc2c1CCN(CCc1ccccc1)C2,?,-14%[10 µM],19%,?,-18%,18µM*
CCC/C=C/C(C)O (configuration not stated),3%,?,.,.,-4%,7%

# Bioassay records as filed in PubChem.
